In PubChem BioAssay AID2732 (Emory University Molecular Libraries Screening Center, 2010) one finds inhibition data, which are given here for 93 compounds.

About 8,200 (3.7%) of roughly 220,000 compounds were called active. For the sample, actives were picked, then their nearest neighbours and some compounds at random. Values without a mark were called inactive.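 The calls were made as follows: active = compounds that reduced the stress-induced luciferase reporter signal by more than about 70% of percent inhibition (limit read from the data); inactive = the rest.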

This test in a line: blockers of ER-stress CHOP reporter expression – cell-based, unfolded protein response, luciferase reporter, primary screen (AID 2732).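 Also: 0% = tunicamycin plus vehicle and 100% = wells without tunicamycin.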 The note with it: CHO-K1 CHOP-promoter luciferase, tunicamycin-induced, 15-18 h; at 10 µM; hits give high values. Background: Reporter assays use an easily measured gene product as a stand-in for the process of interest.
As usually defined, the inhibition is the relative decrease from the control value, in per cent. As to `O=c1c2ccccc2nc2n1C1(CCCCC1)Cc1ccccc1-2`, the inhibition was -15.6%.
In the case of `Cn1nc(C(F)(F)F)c(C(=O)Nc2cccc(C(F)(F)F)c2)c1SCc1ccc(Cl)cc1`, the inhibition was 80.9% (active).
Regarding `O=C(NCCN1CCOCC1)c1ccc2c(c1)N(Cc1ccc(Cl)cc1)CCS2`, the inhibition is 15%.
`COc1cccc(CNC(=O)Cc2csc(Nc3nc(=S)[nH]c4ccccc34)n2)c1`: the inhibition was 49.7%.
Turning to `CNC(=O)c1ccsc1NC(=O)c1ccc(S(=O)(=O)N2CCc3ccccc32)cc1`, the inhibition is 37.3%.
As for `COc1ccc(Cl)cc1NC(=O)CCN1CCOCC1`, the inhibition is 5.05%.
Regarding `CCCCNC(=O)CCn1c(=O)c2ccccc2n(Cc2cc(C)ccc2C)c1=O`, the inhibition was 86.5% (active).
Consider `O=c1c(-c2ccccc2)coc2c(CN3CCOCC3)c(O)ccc12`, for which the inhibition is -10.6%.
As to `CC1CCN(c2c(NCc3ccc(C(=O)NCc4ccccc4)cc3)c(=O)c2=O)CC1`, the inhibition is 1.88%.
The same measure for `CCNC(=O)CCc1nc(-c2ccc(C)cc2)no1`: 11.2%.
`c1ccc(-n2cccc2)c(N2CCCCC2)c1`: the inhibition was -6%.
The same measure for `O=C(Cn1cnc2cc([N+](=O)[O-])ccc2c1=O)NC(=O)NCc1ccccc1`: -6.05%.
Turning to `CCCCNC(=O)OCCSCCS(=O)(=O)c1ccc(Cl)cc1`, the inhibition was 8.82%.
Consider `CCCc1nc2c(c(=O)c3ccccc3n2C)c(=O)n1-c1cc(C)cc(C)c1`, for which the inhibition is -14.6%.
As to `O=C(COc1ccc(Cl)cc1)N1CCN(S(=O)(=O)c2ccc(Cl)cc2)CC1`, the inhibition is 42.3%.
Under `CCCOc1ccc(Cc2c(Cl)nc(SC)nc2NC)cc1` stands 97.5% (active); under `CC(C)(C)c1ccc(NC(=O)COC(=O)CCc2nc3ccccc3c(=O)[nH]2)cc1`, 20%; under `O=C(Nc1ccc(S(=O)(=O)N2CCOCC2)cc1)c1ccc2ncsc2c1`, 2.87%.
For the compound `Cc1ccccc1NC(=O)c1ccc(COc2ccc3c(C)cc(=O)oc3c2)cc1`, the inhibition is 73.8% (active).
`CCCN(CCC)S(=O)(=O)c1ccc(C(=O)N2CC3CCC(CC3)C2)cc1`: the inhibition was 5.98%.
The same measure for `CCOC(=O)c1ccccc1NS(=O)(=O)c1ccc(OC)cc1`: 9.25%.
As for `Cc1ccc(/C=C/C(=O)O)cc1S(=O)(=O)N1CCC(Cc2ccccc2)CC1`, the inhibition was -11.4%.
Take `CCCOc1ccc(-c2nc(N)n[nH]2)cc1`: the inhibition was 20.8%.
In the case of `CSc1nc(-c2ccco2)nn1C(=O)c1ccccc1Cl`, the inhibition was 78.2% (active).
Under `CCCCNc1nc2c(c(=O)n(C)c(=O)n2C)n1Cc1cccc(OC)c1` stands 17.1%; under `Cc1cc2nc3c(=O)n(Cc4ccccc4)c(=O)[nH]c3nc2cc1N`, 3.92%; under `Cc1cc(NC(=O)CCC2COc3ccccc3O2)no1` (stereo not drawn), 7.18%.
As for `Cc1ccc(NS(=O)(=O)c2ccc(N/N=C/c3ccccc3OCC(=O)O)c([N+](=O)[O-])c2)c(C)c1`, the inhibition is -8.85%.
The same measure for `Cc1cc(=O)oc2c(C(=O)c3ccccc3)c(OCC(N)=O)ccc12`: 6.93%; for `CC(C)(C)c1ccc(C(=O)NCCn2c(N)c(C#N)c3nc4ccccc4nc32)cc1`: 86.5% (active).
For the compound `COc1cc(OC)c2ccc(=O)oc2c1C(CCN1CCN(c2ccccc2)CC1)c1ccc2c(c1)OCO2` (stereo not drawn), the inhibition is 6.77%.
For the compound `CCOC(=O)C1=C(c2ccccc2)NC(=S)NC1c1ccc(Cl)cc1` (stereo not drawn), the inhibition was 18%.
Consider `COC(=O)[C@H](Cc1ccccc1)NC(=O)Nc1ccc(OC)cc1`, for which the inhibition was 4.48%.
For the compound `CN(c1ccccc1)S(=O)(=O)c1ccc(Cl)c(C(=O)OCC(=O)NCc2ccco2)c1`, the inhibition is 29.9%.
On to `CCOC(=O)c1sc(-c2cccc([N+](=O)[O-])c2)cc1N`, for which the inhibition was 75.2% (active).
With `CCOc1c(Cl)cc(/C=N/O)cc1OC`, the inhibition is 10.4%.
As for `CCCC(=O)Nc1nnc(-c2ccccc2)o1`, the inhibition is 0.67%.
Take `CCN(c1ccc(NC(=O)COC(=O)CCc2nc3ccccc3n2-c2ccccc2)cc1)C(C)C`: the inhibition was 79% (active).
Turning to `Cc1cc(=O)[nH]c2nnnn12`, the inhibition was 8.36%.
As for `CCCN(c1ccc(C)cc1)c1nc(=O)c2cccnc2s1`, the inhibition was 12.3%.
`COc1ccc(-c2oc3ncn(Cc4ccco4)c(=N)c3c2-c2ccc(OC)cc2)cc1`: the inhibition was -30.9%.
With `S=c1[nH]c2ccccc2c2ccccc12`, the inhibition was -2.18%.
Turning to `CCOC(=O)C(C)Sc1nc2ccccc2c(=O)n1CC1CCCCC1` (stereo not drawn), the inhibition was 99.3% (active).
Regarding `Cc1cc(Nc2ccc(N3CCOCC3)cc2)c2cccc(C)c2n1`, the inhibition was -27.9%.
Take `O=C1N(c2ccccc2)C(=Nc2ccccc2)SC12CC2`: the inhibition is -17.1%.
`O=S(=O)(c1ccc(NC(=S)NN=C(C2CC2)C2CC2)cc1)N1CCOCC1`: the inhibition was -4.48%.
As to `Cc1cc(Nc2ccc(Cl)cc2)nc(N2CCOCC2)n1`, the inhibition is 0.58%.
For `COc1ccc2[nH]c(=S)cc(C)c2c1`, the inhibition was -0.1%.
Take `COc1ccc(OC(C)C(=O)NCCc2nc3ccccc3[nH]2)cc1` (stereo not drawn): the inhibition is 12.8%.
With `CC(Sc1nc2ccccc2c(=O)n1Cc1ccco1)C(=O)c1ccccc1` (stereo not drawn), the inhibition was 16.2%.
With `Cc1ccc(-c2nn(-c3ccccc3)cc2/C=C/C(=O)Nc2cccc(S(N)(=O)=O)c2)cc1`, the inhibition is 88.3% (active).
Consider `CC(CNS(=O)(=O)c1ccc(Br)cc1)CN(C)C` (stereo not drawn), for which the inhibition was 1.82%.
Consider `O=C1NNC(c2ccccc2)=N/C1=C\c1ccc(Cl)cc1`, for which the inhibition was 24.3%.
The same measure for `COc1ccc2[nH]cc(/C=C(/C#N)S(=O)(=O)c3ccccc3)c2c1`: 70.3% (active); for `O=C(CSc1nc2ccccc2s1)Nc1ccc(C(=O)O)cc1`: -1.84%.
The same measure for `CCC1(CC)Cc2ccccc2-c2nc3ccccc3c(=O)n21`: 16.7%; for `CC(C)C(=O)N1CCN(c2nc(-c3ccccc3)c3c(c2C#N)CC(C)(C)OC3)CC1`: 26.8%; for `O=C(C(Cc1ccccc1)n1cccc1)N1CCN(C2CCCCC2)CC1` (stereo not drawn): 72.6% (active).
As to `O=C(CCS(=O)(=O)c1ccccc1Cl)Nc1ccc(S(=O)(=O)Nc2ncccn2)cc1`, the inhibition is 3.66%.
In the case of `c1ccc(-n2ncc3c(N4CCCC4)ncnc32)cc1`, the inhibition was -22.2%.
As for `O=C(Nc1ccc2ccccc2c1)Nc1ccc2snnc2c1`, the inhibition is 79.2% (active).
Turning to `CCn1c(C(C)NC(=O)c2ccc(C)cc2)n[nH]c1=S` (stereo not drawn), the inhibition is 25.9%.
Under `CC(C)Cc1nnc(NC(=O)CCC(=O)Nc2ccc3cn[nH]c3c2)s1` stands -20.9%.
Under `Cc1sc2nc(COC(=O)C(NC(=O)c3ccc(Cl)cc3Cl)C(C)C)[nH]c(=O)c2c1C` (stereo not drawn) stands 95.4% (active); under `C=CC(COCc1ccccc1)N(Cc1ccccc1)S(=O)(=O)c1ccccc1Br` (stereo not drawn), 13.4%.
In the case of `O=C(CSc1nc2ccccc2o1)N/N=C/c1ccccc1C(=O)O`, the inhibition was -2.6%.
The same measure for `Cc1noc(C)c1C(=O)OCC(=O)N1CCN(S(=O)(=O)c2ccc3ccccc3c2)CC1`: 4.18%; for `CCCCCCC(=O)N(O)C1CC(=O)N(c2ccccc2)C1=O` (stereo not drawn): 106% (active).
For the compound `CCCC(=O)Nc1ccc(Cl)c(NC(=O)c2ccc(Br)o2)c1`, the inhibition is 40.2%.
The same measure for `CCOC(=O)c1cc(C)nc(S(C)(=O)=O)c1C#N`: -90.6%.
Take `C=C(C)COc1ccc(-c2n[nH]c(C)c2-c2ccccc2OC)c(O)c1`: the inhibition is 105% (active).
For `Cc1cc(=O)oc2cc(OCCC[n+]3ccccc3)ccc12`, the inhibition was 3.91%.
In the case of `O=C(c1ccc(Cl)cc1)N1N=C(c2ccccn2)CC1(O)C(F)(F)F` (stereo not drawn), the inhibition is 6.12%.
Regarding `CCC/C(C)=N\Nc1nc2c(c(=O)n(C)c(=O)n2C)n1C`, the inhibition is 6.66%.
As to `O=C(Nc1ccccc1)OCc1cn(-c2ccc(Cl)cc2)nn1`, the inhibition was -8.26%.
On to `CNc1nnc(-c2ccco2)s1`, for which the inhibition was 7.19%.
The same measure for `Cc1ccc(C(=O)NCC(=O)OCC(=O)Nc2cccc(S(=O)(=O)N3CCCC3)c2)cc1C`: -17.8%; for `CN(CC(O)COc1ccc(S(=O)(=O)N2CCOCC2)cc1Cl)C1CCCCC1` (stereo not drawn): 9.37%.
For the compound `CCOC(=O)c1c(NC(=O)CNC2CCCc3ccccc32)sc(C(N)=O)c1C` (stereo not drawn), the inhibition was 95.9% (active).
For the compound `Cn1c(=O)c2c(nc(SCC(=O)Nc3ccccc3N3CCCCC3)n2C)n(C)c1=O`, the inhibition was 21.7%.
The same measure for `CC(=O)Nc1ccc(CC#N)cc1`: 18.1%.
Turning to `CCC(=O)/C=C1\Sc2ccccc2N1CC`, the inhibition is 14.1%.
For the compound `CCN(CC)CC(=O)c1c[nH]c2ccc(OC)cc12`, the inhibition was -4.19%.
As to `COc1ccc(C(=O)O/N=C(\N)Cc2ccc(Cl)cc2Cl)cc1OC`, the inhibition is 60.4%.
Consider `Brc1ccc2ncnc(NCc3cccnc3)c2c1`, for which the inhibition was 50.9%.
The same measure for `COC(=O)c1cc(C(=O)CSc2nc(C)cc(C)n2)ccc1O`: 5.39%; for `CC(C)CCn1c(CN(C)Cc2ccccc2)nc2c1c(=O)n(C)c(=O)n2C`: 16%; for `CCOC(=O)N1CCN(C(=O)c2ccc3c(c2)N(Cc2ccc(C)cc2)CCS3)CC1`: 76.8% (active).
As to `Cc1cc(C)cc(NC(=O)NC2CCN(CC(=O)Nc3cccc(Cl)c3C)CC2)c1`, the inhibition is 14.5%.
Regarding `CO/N=C/CC(=O)c1ccc(OC)cc1`, the inhibition was -19.6%.
For the compound `CC(C)n1cnc2c(Nc3cccc(Cl)c3)nc(N(CCO)CCCO)nc21`, the inhibition was 61.8%.
The same measure for `Cc1ccc(NC(=O)/C(=C\c2ccccc2)NC(=O)c2ccco2)cc1`: 10.2%.
The same measure for `Nc1nnn(CC(=O)N/N=C/c2ccccc2)n1`: 9.73%.
